Potency data for 40 molecules are collected here from PubChem BioAssay (NCATS).

SMILES strings stand for the structures. Calls of active or inactive are those of the source. Entries that show only a call come without a potency. Calls come from the whole dose curve; as a rule, active = well fitted curve in the direction sought with a large enough effect; inconclusive = small, poorly fitted or top-dose-only effect, or effect the other way, or another doubt; inactive = no such curve, though single readings can be large or run the other way.

The nature of the assay: qHTS of Nrf2 Activators: LOPAC Validation (AID 624149). Conditions: Nrf2/ARE reporter cell assay; series mostly up to 46.1 µM. An excerpt:
Many diseases have some form of oxidative stress injury and ties to inflammation, causing a host of problems for the patient. The antioxidant response element (ARE) plays an important role in alleviating the harmful effects of oxidative stress. The antioxidant response element (ARE) is a transcriptional regulatory element involved in the activation of genes coding for a number of antioxidant proteins and detoxifying enzymes. These enzymes work in concert to protect tissues from oxidative insults and chemical toxicities in human hepatocytes and immune cells. The protective effects of ARE activation are primarily triggered through Nrf2 (NF-E2-related factor) binding to and activating AREs. It is known that Nrf2 controls the production of over 250 antioxidant and detoxification proteins (Hu et al., 2006), thereby protecting tissues by increasing cellular antioxidant content and suppressing inflammatory signaling pathways. The transcription factor Nrf2 is a central link between oxidative chemicals, such as phenolic antioxidants and electrophilic compounds, and the activation of ARE. Nrf2 levels are constitutively low as a consequence of its interaction with Keap1, which targets its degradation (Zipper and Mulcahy, 2002). Electrophiles react with key cysteine residues in Keap1, releasing Nrf2 and allowing its translocation to the nucleus. Once within the nucleus, Nrf2 complexes with coactivators such as p300, and binds to the AREs to induce gene transcription of cytoprotective enzymes, resulting in the prevention of toxicity. Activation of Nrf2 protects tissues by increasing cellular antioxidant content and suppressing inflammatory signaling pathways. Identifying novel and potent Nrf2 activators by using the AREc32 cell line to detect ARE activation by small molecules will lead to the identification and development of probes to study protective pathways in multiple tissues. These specific probes are essential to study the ARE pathway, and eventually to determine whether this pathway does activate genes that could protect against a host of diseases, including cardiovascular diseases, obesity, diabetes, Alzheimer's, and Parkinson's disease.
This project's aim is to identify novel and potent Nrf2 activators by using the AREc32 cell line to detect ARE activation by small molecules, which will lead to the identification and development of probes to study the ARE pathway.
NIH Chemical Genomics Center [NCGC]
NIH Molecular Libraries Probe Centers Network [MLPCN]
Assay Submitter (PI): Curtis Klaassen, University of Kansas Medical Center
5 uL of 1000 cells/well of AREc32_Fluc cells are seeded into 1536-well plate in OPTI-MEM medium with 5% FBS. The plates are incubated overnight at 37 deg C with 5% CO2. Then through pin tool transfer, 23 nL of compounds are added to each well before a 24 hr incubation at 37 deg C with 5% CO2. After the addition of 2.5 uL of Steady-Glo. the plates are kept at RT for 30 min, before they are read on the ViewLux
In general terms: qHTS replaces the single test concentration by a dilution series.
Regarding `CC(C)(C)c1cc(/C=C(\C#N)C(N)=S)cc(C(C)(C)C)c1O`, the Potency entry is “inactive”.
For `CC(N)=NCCCC[C@@H](N)C(=O)O` the value was “inactive”.
For `CCCCCC[C@@H]([C@@H](C)O)n1cnc2c(N)ncnc21` the value was “inactive”; for `COC(=O)[C@H](NC(=O)c1cc(-c2ccccc2)nc2ccccc12)c1ccccc1`, “inactive”; for `C=C1C(=O)O[C@@H]2[C@H]3O[C@]3(C)CCC=C(C)CC[C@@H]12`, “inactive”.
Regarding `NC(N)=NC(N)=Nc1cccc(Cl)c1`, the Potency result was “inactive”.
For `NC(=O)CNCCC(c1ccccc1)c1ccccc1` the value was “inactive”; for `Nc1ccc(-c2ccc3ccccc3n2)cc1`, “inactive”.
In the case of `CC(C)NC[C@H](O)COc1cccc2ccccc12`, the Potency entry is “inactive”.
In the case of `Cc1ccc([N+](=O)[O-])cc1S(=O)(=O)N(C)C`, the Potency entry is “inactive”.
For the molecule `NC(=Nc1ccccc1)NC(=O)c1nc(Cl)c(N)nc1N`, the Potency entry was “inactive”.
Consider `CCN(CC)CCOC(=O)c1cc(Cl)c(N)cc1OC`, for which the Potency result was “inactive”.
The entry for `Cn1c(=O)c2c(nc(/C=C/c3cccc(Cl)c3)n2C)n(C)c1=O` is “inactive”; for `O=[N+]([O-])c1cccc2cn[nH]c12` it is “inactive”; for `C=CC[C@H](N)C(=O)O` it is “inactive”.
On to `CC(=O)NCCc1c[nH]c2ccc(O)cc12`, for which the Potency result is “inactive”.
On to `N#C/C(=C\c1ccc(O)c(O)c1)C(=O)NCCc1ccccc1`, for which the Potency entry is “inactive”.
For `COc1ccc2c(c1)CCC1C2CC[C@@]2(C)C1CC[C@@H]2NCCCCCCN1C(=O)C=CC1=O` (stereo not given in full) the value was “inactive”.
Regarding `Nc1nc2c(nc(Br)n2C2OC3COP(=O)(O)O[C@@H]3C2O)c(=O)[nH]1` (stereo not given in full), the Potency result was “inactive”.
For `C=CCn1c(=O)c2c(nc(-c3ccc(S(=O)(=O)O)cc3)n2C)n(C)c1=O` the value was “inactive”.
With `O=C(O)c1cc2cc(F)ccc2[nH]1`, the Potency entry is “inactive”.
The entry for `CN1Cc2sccc2C(c2ccc(O)c(O)c2)C1` (stereo not given) is “inactive”; for `Nc1ncnc2c1ncn2C1CCCO1` (stereo not given) it is “inactive”; for `CC(N)(Cc1ccc(O)cc1)C(=O)O` (stereo not given) it is “inactive”.
Consider `CNc1cc(NS(=O)(=O)c2ccc(N)cc2)nc(NC)n1`, for which the Potency entry is “inactive”.
For `N=C(N)c1ccccc1` the value was “inactive”; for `CC(C)NC[C@H](O)COc1ccc(CC(N)=O)cc1`, “inactive”; for `CN1CCN(c2nc3cc(C(F)(F)F)ccc3n3cccc23)CC1`, “inactive”.
For `CC(=O)C(C)=O` the value was “inactive”; for `O=C(O)C1=CCCNC1`, “inactive”.
As for `CCCCC[C@H](CC(=O)NO)C(=O)N[C@H](C(=O)N1CCC[C@H]1CO)C(C)C`, the Potency entry is “inactive”.
The entry for `CCCN(CCc1ccccc1)C1CCc2c(O)cccc2C1` (stereo not given) is “inactive”.
For `C[C@H](O)C(=O)C1=Nc2c(nc(N)[nH]c2=O)NC1` the value was “inactive”.
With `CSC(=N)N`, the Potency entry was “inactive”.
For the molecule `CCC1(O)CC2CN(CCc3c([nH]c4ccccc34)[C@@](C(=O)OC)(c3cc4c(cc3OC)N(C)C3[C@]45CCN4CC=C[C@@](CC)([C@@H](OC(C)=O)[C@]3(O)C(=O)OC)[C@H]45)C2)C1` (stereo not given in full), the Potency result is “inactive”.
The entry for `CC[C@H](NC(=O)c1c(C)c(-c2ccccc2)nc2ccccc12)c1ccccc1` is “inactive”; for `CC(=O)O[C@H]1CC2(C)[C@@H](C[C@@H](O)[C@H]3[C@@]4(C)CC[C@@H](O)[C@@H](C)[C@@H]4CC[C@@]32C)C1=C(CCC=C(C)C)C(=O)O` (stereo not given in full) it is “inactive”.
The entry for `NC(=O)c1cc[n+](CC2=C(C(=O)O)N3C(=O)[C@@H](NC(=O)[C@@H](c4ccccc4)S(=O)(=O)[O-])[C@H]3SC2)cc1` is “inactive”; for `CCN(CC)CCCCCCCCOC(=O)c1cc(OC)c(OC)c(OC)c1` it is “inactive”; for `NC1C=CC=C(C(=O)O)C1` (stereo not given) it is “inactive”.
